According to PubChem BioAssay (NCI):
Compounds without any hit were thinned out: in the full panel of roughly 83,000, 20% have a hit.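 96-well plates, one dose, 48 hours. Percent growth reported; active if below 10.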 Calls of active or inactive are those of the source.

What was measured:
Assay in all cases: NCI-60 one-dose screen, 48 h (100 = growth as untreated, 0 = no growth, -100 = all killed)
Details in all cases: 10 µM unless noted
NCI-H23 lung = system: NCI-H23 lung
NCI-H322M lung = system: NCI-H322M lung
HOP-62 NSCLC = system: HOP-62 NSCLC
NCI-H460 lung = system: NCI-H460 lung
HOP-92 NSCLC = system: HOP-92 NSCLC
NCI-H522 lung = system: NCI-H522 lung
A549/ATCC NSCLC = system: A549/ATCC NSCLC
786-0 renal = system: 786-0 renal
COLO 205 colon = system: COLO 205 colon
DU-145 prostate = system: DU-145 prostate
K-562 leukemia = system: K-562 leukemia
MALME-3M melanoma = system: MALME-3M melanoma
MDA-MB-231 breast = system: MDA-MB-231 breast
RXF 393 renal = system: RXF 393 renal
SF-268 CNS = system: SF-268 CNS
SF-295 CNS = system: SF-295 CNS
SF-539 CNS = system: SF-539 CNS
UACC-257 melanoma = system: UACC-257 melanoma
M14 melanoma = system: M14 melanoma
HCT-15 colon = system: HCT-15 colon

Measured: growth

COc1nccc2cc3c(=O)n4c(cc5ccccc54)c(=O)n3c12
inactive: NCI-H23 lung 89.8% | NCI-H322M lung 86.3% | HOP-62 NSCLC 82.3% | NCI-H460 lung 103% | HOP-92 NSCLC 118% | NCI-H522 lung 93.7% | A549/ATCC NSCLC 104% | 786-0 renal 102% | COLO 205 colon 102% | DU-145 prostate 111% | K-562 leukemia 91.9% | MALME-3M melanoma 85.7% | MDA-MB-231 breast 90.3% | RXF 393 renal 112% | SF-268 CNS 101% | SF-295 CNS 106% | SF-539 CNS 104% | UACC-257 melanoma 114% | M14 melanoma 97.2% | HCT-15 colon 91.4%

Cc1c(-c2csc(-n3nc(C(F)(F)F)cc3C(F)(F)F)n2)no[n+]1[O-]
inactive: NCI-H23 lung 98.4% | NCI-H322M lung 98.8% | HOP-62 NSCLC 100% | NCI-H460 lung 98.9% | HOP-92 NSCLC 96.3% | NCI-H522 lung 87.4% | A549/ATCC NSCLC 95.3% | 786-0 renal 97.5% | COLO 205 colon 112% | DU-145 prostate 105% | K-562 leukemia 93.1% | MALME-3M melanoma 96.8% | MDA-MB-231 breast 96.5% | RXF 393 renal 101% | SF-268 CNS 96.1% | SF-295 CNS 93.9% | SF-539 CNS 99.1% | UACC-257 melanoma 98.5% | M14 melanoma 90.2% | HCT-15 colon 95.4%

Nc1ccc(-c2ccc(-c3ccccc3N)c3[nH]c4ccccc4c23)cc1
inactive: NCI-H23 lung 28.4% | NCI-H322M lung 41.4% | HOP-62 NSCLC 42.1% | NCI-H460 lung 16.1% | HOP-92 NSCLC 36.9% | NCI-H522 lung 46.4% | A549/ATCC NSCLC 30.4% | 786-0 renal 46% | COLO 205 colon 13.2% | DU-145 prostate 10.2% | K-562 leukemia 13.4% | MALME-3M melanoma 36.8% | MDA-MB-231 breast 36.2% | RXF 393 renal 24.5% | SF-268 CNS 39.5% | SF-295 CNS 22.2% | SF-539 CNS 28% | UACC-257 melanoma 33.2% | HCT-15 colon 19.5%
active: M14 melanoma 6.58%

Cc1nc2ccccc2c(/C=C/c2ccccc2)c1C(=O)/C=C/c1ccc(Cl)cc1
inactive: NCI-H23 lung 34.8% | NCI-H322M lung 50% | HOP-62 NSCLC 11.7% | HOP-92 NSCLC 46.9% | A549/ATCC NSCLC 25.3% | COLO 205 colon 31.3% | MALME-3M melanoma 40.8% | SF-268 CNS 44.6% | SF-295 CNS 29% | SF-539 CNS 26.6% | UACC-257 melanoma 29.9% | M14 melanoma 17.1%
active: NCI-H460 lung -37.6% | NCI-H522 lung -18.9% | 786-0 renal 2.52% | DU-145 prostate 4.72% | K-562 leukemia 5.19% | MDA-MB-231 breast 8.28% | RXF 393 renal -28.2% | HCT-15 colon -13.2%

CCOC(=O)C(CC(=O)O)=C(C(=O)OCC)C(=O)OCC
inactive: NCI-H23 lung 105% | NCI-H322M lung 114% | HOP-62 NSCLC 104% | NCI-H460 lung 107% | HOP-92 NSCLC 89.5% | NCI-H522 lung 114% | A549/ATCC NSCLC 101% | 786-0 renal 115% | COLO 205 colon 121% | DU-145 prostate 109% | K-562 leukemia 106% | MALME-3M melanoma 121% | MDA-MB-231 breast 123% | RXF 393 renal 102% | SF-268 CNS 107% | SF-295 CNS 100% | SF-539 CNS 102% | UACC-257 melanoma 100% | M14 melanoma 115% | HCT-15 colon 96.8%

O=C1Nc2ccccc2/C1=C/c1ccc[nH]1
inactive: NCI-H23 lung 84.9% | NCI-H322M lung 88% | HOP-62 NSCLC 78.8% | NCI-H460 lung 85.9% | HOP-92 NSCLC 104% | NCI-H522 lung 90.9% | A549/ATCC NSCLC 92.9% | 786-0 renal 96.3% | COLO 205 colon 106% | DU-145 prostate 101% | K-562 leukemia 107% | MALME-3M melanoma 94.5% | MDA-MB-231 breast 40.3% | RXF 393 renal 80.5% | SF-268 CNS 92.1% | SF-295 CNS 102% | SF-539 CNS 86.6% | UACC-257 melanoma 96.6% | M14 melanoma 89.8% | HCT-15 colon 42.1%

COc1ccccc1N1CCN(C(CNS(=O)(=O)c2ccc(Cl)cc2)c2cccnc2)CC1 (stereo not given)
inactive: NCI-H23 lung 96.6% | NCI-H322M lung 128% | HOP-62 NSCLC 94% | NCI-H460 lung 77.1% | HOP-92 NSCLC 79.5% | NCI-H522 lung 110% | A549/ATCC NSCLC 90.8% | 786-0 renal 42.4% | COLO 205 colon 108% | DU-145 prostate 85.1% | K-562 leukemia 28.4% | MALME-3M melanoma 60.2% | MDA-MB-231 breast 71% | RXF 393 renal 36.3% | SF-268 CNS 90.8% | SF-539 CNS 64.9% | UACC-257 melanoma 120% | M14 melanoma 104% | HCT-15 colon 49%
active: SF-295 CNS 2.26%

COc1cc(C(C)n2cc(-c3ccccc3)nn2)ccc1OC1CCCC1 (stereo not given)
inactive: NCI-H23 lung 45.4% | NCI-H322M lung 78% | HOP-62 NSCLC 52.7% | NCI-H460 lung 74.1% | HOP-92 NSCLC 54.7% | NCI-H522 lung 51.2% | A549/ATCC NSCLC 61.3% | 786-0 renal 72.7% | COLO 205 colon 91.8% | DU-145 prostate 85.6% | K-562 leukemia 34% | MALME-3M melanoma 63.7% | MDA-MB-231 breast 76% | RXF 393 renal 83.1% | SF-268 CNS 72% | SF-295 CNS 47.1% | SF-539 CNS 69.3% | UACC-257 melanoma 55.4% | M14 melanoma 82.8% | HCT-15 colon 62.2%

CN1C(=O)N(C)C2(c3ccccc3)n3c(s/c(=C\c4ccccc4)c3=O)=NNC12c1ccccc1 (stereo not given)
inactive: NCI-H23 lung 97.2% | NCI-H322M lung 95.3% | HOP-62 NSCLC 101% | NCI-H460 lung 91.6% | HOP-92 NSCLC 89.5% | NCI-H522 lung 84.3% | A549/ATCC NSCLC 89.1% | 786-0 renal 98.3% | COLO 205 colon 112% | DU-145 prostate 93% | K-562 leukemia 71.2% | MALME-3M melanoma 86.9% | MDA-MB-231 breast 85.1% | RXF 393 renal 86.8% | SF-268 CNS 96.9% | SF-295 CNS 97.3% | SF-539 CNS 93.1% | UACC-257 melanoma 98.3% | M14 melanoma 83.4% | HCT-15 colon 89.5%

COc1ccc(C(=O)Nc2ccc3nc(N4CCCCC4)cc(C)c3c2)cc1OC
inactive: NCI-H23 lung 96.8% | NCI-H322M lung 117% | HOP-62 NSCLC 115% | NCI-H460 lung 51.9% | HOP-92 NSCLC 40.8% | NCI-H522 lung 98.3% | A549/ATCC NSCLC 85.2% | 786-0 renal 85.4% | COLO 205 colon 95.9% | DU-145 prostate 83.9% | MALME-3M melanoma 64.8% | MDA-MB-231 breast 48.3% | RXF 393 renal 92.3% | SF-268 CNS 89.5% | SF-295 CNS 48.6% | SF-539 CNS 82.2% | UACC-257 melanoma 102% | M14 melanoma 83.9% | HCT-15 colon 31.6%
active: K-562 leukemia -18.6%

COc1c(B(O)O)cccc1-c1nc2ccc3n[nH]c(F)c3c2c2c1CCCC2
inactive: NCI-H23 lung 92.9% | NCI-H322M lung 92.6% | HOP-62 NSCLC 66.3% | NCI-H460 lung 47.2% | HOP-92 NSCLC 78.6% | NCI-H522 lung 59.4% | A549/ATCC NSCLC 66% | 786-0 renal 69.5% | COLO 205 colon 93.2% | DU-145 prostate 77.7% | K-562 leukemia 92.9% | MALME-3M melanoma 119% | MDA-MB-231 breast 28.9% | RXF 393 renal 24.1% | SF-268 CNS 50.5% | SF-295 CNS 80% | SF-539 CNS 25.1% | UACC-257 melanoma 121% | M14 melanoma 104% | HCT-15 colon 85.3%

CCOC(=O)C1=C(C)N=c2s/c(=C\c3cc(Cl)ccc3O)c(=O)n2C1c1ccc(OC)cc1 (stereo not given)
inactive: NCI-H23 lung 88.1% | NCI-H322M lung 104% | HOP-62 NSCLC 110% | NCI-H460 lung 91.6% | HOP-92 NSCLC 69.2% | NCI-H522 lung 81% | A549/ATCC NSCLC 94.9% | 786-0 renal 94.6% | COLO 205 colon 101% | DU-145 prostate 107% | K-562 leukemia 73.8% | MALME-3M melanoma 109% | MDA-MB-231 breast 95.1% | RXF 393 renal 80.9% | SF-268 CNS 107% | SF-295 CNS 111% | SF-539 CNS 118% | UACC-257 melanoma 101% | M14 melanoma 88.4% | HCT-15 colon 98.6%

CC[C@H](C)[C@@H](C(=O)OC)n1cc(CNC(=O)[C@@H](Cc2ccccc2)NC(=O)OCc2ccccc2)nn1
inactive: NCI-H23 lung 104% | NCI-H322M lung 95.5% | HOP-62 NSCLC 103% | NCI-H460 lung 104% | HOP-92 NSCLC 96.4% | NCI-H522 lung 87.4% | A549/ATCC NSCLC 87.2% | 786-0 renal 106% | COLO 205 colon 122% | DU-145 prostate 104% | K-562 leukemia 95.9% | MALME-3M melanoma 100% | MDA-MB-231 breast 101% | RXF 393 renal 104% | SF-268 CNS 93.8% | SF-295 CNS 99.4% | SF-539 CNS 104% | UACC-257 melanoma 95.8% | M14 melanoma 109% | HCT-15 colon 97.5%

COc1c2ccoc2c(/C=C/C=O)c2oc(-c3ccccc3)cc(=O)c12
inactive: NCI-H23 lung 50.4% | NCI-H322M lung 87.7% | HOP-62 NSCLC 59.7% | NCI-H460 lung 89.4% | HOP-92 NSCLC 105% | NCI-H522 lung 67.9% | A549/ATCC NSCLC 91.3% | 786-0 renal 94.4% | COLO 205 colon 116% | DU-145 prostate 63.1% | K-562 leukemia 24.1% | MALME-3M melanoma 98% | MDA-MB-231 breast 66.3% | RXF 393 renal 79% | SF-268 CNS 39.8% | SF-295 CNS 51.3% | SF-539 CNS 38.3% | UACC-257 melanoma 108% | M14 melanoma 70.8%
active: HCT-15 colon 3.15%

COc1cc2nc(-c3cnc(N(C)C)nc3)nc(NC3CCN(Cc4ccccc4)CC3)c2cc1OC
inactive: UACC-257 melanoma 24.1%
active: NCI-H23 lung -33.8% | NCI-H322M lung -85.7% | HOP-62 NSCLC -70.4% | NCI-H460 lung -71.1% | HOP-92 NSCLC -76.8% | NCI-H522 lung -64.2% | A549/ATCC NSCLC -66.3% | 786-0 renal -71% | COLO 205 colon -82.5% | DU-145 prostate -83.9% | K-562 leukemia -40.4% | MALME-3M melanoma -74.4% | MDA-MB-231 breast -87.7% | RXF 393 renal -78.6% | SF-268 CNS -60% | SF-295 CNS -92% | SF-539 CNS -92.9% | M14 melanoma -80.6% | HCT-15 colon -85.9%
